Among the test systems are HCT-15 colon; HT29 colon; SNB-75 CNS; U251 CNS; SK-MEL-5 melanoma; LOX IMVI melanoma; SK-MEL-28 melanoma; SK-MEL-2 melanoma; EKVX NSCLC; SN12C renal; UO-31 renal; TK-10 renal; ACHN renal; CAKI-1 renal; CCRF-CEM leukemia; MOLT-4 leukemia; PC-3 prostate; UACC-62 melanoma; A498 renal; SNB-19 CNS.
Common to all, as to assay: NCI-60 one-dose screen, 48 h (100 = growth as untreated, 0 = no growth, -100 = all killed)
Holding throughout (conditions): 10 µM unless noted

About 83,000 compounds went through this panel and 20% of them were active in at least one assay; those are over-represented in the sample as a whole.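 How to read the values: 0–100, growth inhibition (40 = 60% inhibited); 0, no net growth; -100 to 0, cell death (-40 = 40% of starting cells died; -100 = all dead).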 Unmarked numbers belong to inactive results. Activity calls are given as the source filed them. How the source made its calls: active means growth percent below 10; inactive means the rest.

As to `CCCOC(=O)N[C@H]1CCc2cc(OC)c(OC)c(OC)c2-c2ccc(SC)c(=O)cc21`, the growth is 14.8% with HCT-15 colon; 14.2% with HT29 colon; 34.3% in the experiment with SNB-75 CNS; 19.6% with U251 CNS; -14.6% (active) in the experiment on SK-MEL-5 melanoma; 18.6% in the experiment with LOX IMVI melanoma. For the same compound, the growth is 58.7% in the experiment on SK-MEL-28 melanoma; 50.8% in the experiment on SK-MEL-2 melanoma; 51.5% with EKVX NSCLC; 29.5% in the experiment on SN12C renal; 38.3% in the experiment with UO-31 renal; 48.2% in the experiment with TK-10 renal. For the same compound, the growth is 27.8% with ACHN renal, 19.8% in the experiment with CAKI-1 renal, 4.23% (active) in the experiment on CCRF-CEM leukemia and 7.04% (active) with MOLT-4 leukemia.
On to `NC(=O)CSSCC(N)=O`, for which the growth is 102% with HCT-15 colon; 105% in the experiment with HT29 colon; 95.2% with SNB-75 CNS; 93.4% with U251 CNS; 92.1% with PC-3 prostate; 98.4% in the experiment with SK-MEL-5 melanoma. Moreover, the growth in the experiment on UACC-62 melanoma was 95.8%; with LOX IMVI melanoma, 100%; in the experiment with SK-MEL-28 melanoma it was 109%; with SK-MEL-2 melanoma it was 107%; with EKVX NSCLC, 86.7%; in the experiment on SN12C renal it was 108%. For the same compound, the growth in the experiment with UO-31 renal was 93%; in the experiment with TK-10 renal, 110%; in the experiment with ACHN renal, 100%; in the experiment with CAKI-1 renal, 99%; in the experiment with A498 renal, 127%; with CCRF-CEM leukemia, 88.3%. The growth with MOLT-4 leukemia is 76.8%.
With `COc1cc(/C=N/O)nc(-c2ccccn2)c1`, the growth in the experiment with HCT-15 colon is 26.7%; in the experiment on HT29 colon, 32.6%; with SNB-75 CNS, 43%; with U251 CNS it was 21.3%; in the experiment on PC-3 prostate it was 49.5%; in the experiment on SK-MEL-5 melanoma, -22.1% (active). The growth in the experiment with UACC-62 melanoma is 4.54% (active); in the experiment on LOX IMVI melanoma, 3.54% (active); in the experiment with SK-MEL-28 melanoma, 18.2%; with SK-MEL-2 melanoma it was 25.6%; in the experiment with EKVX NSCLC, 23.4%; in the experiment on SN12C renal it was 15.5%. Besides, the growth in the experiment with UO-31 renal was 3.15% (active); in the experiment on TK-10 renal, 35.3%; in the experiment with ACHN renal, 9.42% (active); in the experiment with CAKI-1 renal, 18.4%; in the experiment on CCRF-CEM leukemia, 9.2% (active); in the experiment on MOLT-4 leukemia, 12%.
Consider `N#CC(C(=O)/C(=N/NC(=O)c1ccccc1O)C(C#N)c1ccccc1)c1ccccc1` (centres undefined), for which the growth with HCT-15 colon is 43.1%; with HT29 colon, 101%; in the experiment on SNB-19 CNS, 33.2%; in the experiment with U251 CNS, 6.45% (active); in the experiment on PC-3 prostate, 55.2%; with SK-MEL-5 melanoma, 81.7%. Also, the growth in the experiment on UACC-62 melanoma is 21.7%; in the experiment on LOX IMVI melanoma, 44.7%; with SK-MEL-28 melanoma it was 83.7%; with SK-MEL-2 melanoma it was 68.6%; with EKVX NSCLC it was 76.7%; in the experiment with SN12C renal, 52.5%. Also, the growth was 29.4% in the experiment with UO-31 renal; 69.7% with TK-10 renal; 31% with ACHN renal; 82.5% with CAKI-1 renal; 30.9% in the experiment on A498 renal.
As to `CC(C)(C)c1ccc(NS(=O)(=O)c2ccc3nc(NC(=O)c4cnccn4)[nH]c3c2)cc1`, the growth was 28.6% in the experiment with HCT-15 colon; 11% in the experiment on HT29 colon; -30.3% (active) with SNB-75 CNS; 35.3% with U251 CNS; 28.3% in the experiment with PC-3 prostate; 13.4% in the experiment with SK-MEL-5 melanoma. Further, the growth in the experiment on UACC-62 melanoma is 40.4%; with LOX IMVI melanoma it was 40.4%; in the experiment with SK-MEL-28 melanoma it was 45.8%; in the experiment on SK-MEL-2 melanoma, 45.3%; in the experiment on EKVX NSCLC, 58.6%; with SN12C renal, 44.3%. The growth is 36.1% in the experiment on UO-31 renal, 21.7% with CAKI-1 renal, 7.84% (active) in the experiment on CCRF-CEM leukemia and 27.7% with MOLT-4 leukemia.
As for `COc1ccc(NC(=O)c2cc(NCc3cc(O)ccc3O)ccc2O)cc1`, the growth is 97% with HCT-15 colon; 89.7% in the experiment on HT29 colon; 101% in the experiment on SNB-75 CNS; 91.1% in the experiment on U251 CNS; 64.1% in the experiment on PC-3 prostate; 92.6% in the experiment on SK-MEL-5 melanoma. Moreover, the growth with UACC-62 melanoma was 94.6%; with LOX IMVI melanoma, 94.3%; with SK-MEL-28 melanoma it was 98.5%; in the experiment with SK-MEL-2 melanoma, 89.3%; in the experiment with EKVX NSCLC, 100%; with SN12C renal it was 85.8%. The growth is 65.8% in the experiment on UO-31 renal; 118% in the experiment on TK-10 renal; 97.4% in the experiment on ACHN renal; 107% in the experiment on CAKI-1 renal; 28.5% in the experiment with CCRF-CEM leukemia; 65.2% in the experiment with MOLT-4 leukemia.
For the compound `CN[C@@H](C)C(=O)N[C@H]1CCS[C@H]2CC(C)(C)[C@@H](C(=O)N[C@H]3c4ccccc4C[C@H]3OCC#CC#CCO[C@@H]3Cc4ccccc4[C@@H]3NC(=O)[C@H]3N4C(=O)[C@@H](NC(=O)[C@H](C)NC)CCS[C@H]4CC3(C)C)N2C1=O`, the growth in the experiment with HCT-15 colon was 109%; with HT29 colon, 112%; in the experiment with SNB-75 CNS, 16.5%; in the experiment on SNB-19 CNS, 97.1%; in the experiment with U251 CNS, 100%; with SK-MEL-5 melanoma, 66.2%. The growth with UACC-62 melanoma is 102%; in the experiment on LOX IMVI melanoma it was 69.7%; in the experiment with SK-MEL-28 melanoma, 107%; in the experiment on EKVX NSCLC, 121%; with SN12C renal, 97.8%; with UO-31 renal, 97.8%. Moreover, the growth with TK-10 renal is 130%; in the experiment with ACHN renal, 106%; in the experiment with CCRF-CEM leukemia, 25.1%; in the experiment on MOLT-4 leukemia it was 95.5%.
Consider `O=C1Nc2ccc(F)cc2/C1=C\c1c(-c2ccccc2)nc2ccccn12`, for which the growth with HCT-15 colon was 51.9%; with HT29 colon it was 52.1%; with SNB-75 CNS it was 61.6%; in the experiment with U251 CNS, 82.7%; with PC-3 prostate, 67.5%; with SK-MEL-5 melanoma, 61.5%. Further, the growth with UACC-62 melanoma was 60.7%; with LOX IMVI melanoma it was 64.1%; in the experiment with SK-MEL-28 melanoma, 85.1%; in the experiment on SK-MEL-2 melanoma, 63.7%; in the experiment with EKVX NSCLC it was 61.8%; in the experiment with SN12C renal, 80.4%. Also, the growth with UO-31 renal is 46.6%; with TK-10 renal, 81%; with ACHN renal, 53.4%; with CAKI-1 renal it was 34.3%; in the experiment on A498 renal, 43.1%; with CCRF-CEM leukemia, 57.7%. In addition, the growth in the experiment on MOLT-4 leukemia was 51%.

The values above are taken from PubChem BioAssay (NCI).
